Our source for the Percent Effect values is ChEMBL document CHEMBL3988442, “University of Dundee, Small-Polar-MMV Screening Library” (2021).

Common to all, as to parameters: scale not given: direction of the effect not stated beside the values
The target in test [1] is Protein translocase subunit SecA (Escherichia coli (strain K12)) (UniProt P10408). In words: Assay to Identify E. coli SecA ATPase Inhibitors. The test is classed as functional. The note with it: 30 µM.
Test [2] addresses T1, Ubiquitin-activating enzyme e1, putative (Leishmania donovani (strain BPK282A1)) (UniProt E9BSI1).
T1 sequence (whole entry): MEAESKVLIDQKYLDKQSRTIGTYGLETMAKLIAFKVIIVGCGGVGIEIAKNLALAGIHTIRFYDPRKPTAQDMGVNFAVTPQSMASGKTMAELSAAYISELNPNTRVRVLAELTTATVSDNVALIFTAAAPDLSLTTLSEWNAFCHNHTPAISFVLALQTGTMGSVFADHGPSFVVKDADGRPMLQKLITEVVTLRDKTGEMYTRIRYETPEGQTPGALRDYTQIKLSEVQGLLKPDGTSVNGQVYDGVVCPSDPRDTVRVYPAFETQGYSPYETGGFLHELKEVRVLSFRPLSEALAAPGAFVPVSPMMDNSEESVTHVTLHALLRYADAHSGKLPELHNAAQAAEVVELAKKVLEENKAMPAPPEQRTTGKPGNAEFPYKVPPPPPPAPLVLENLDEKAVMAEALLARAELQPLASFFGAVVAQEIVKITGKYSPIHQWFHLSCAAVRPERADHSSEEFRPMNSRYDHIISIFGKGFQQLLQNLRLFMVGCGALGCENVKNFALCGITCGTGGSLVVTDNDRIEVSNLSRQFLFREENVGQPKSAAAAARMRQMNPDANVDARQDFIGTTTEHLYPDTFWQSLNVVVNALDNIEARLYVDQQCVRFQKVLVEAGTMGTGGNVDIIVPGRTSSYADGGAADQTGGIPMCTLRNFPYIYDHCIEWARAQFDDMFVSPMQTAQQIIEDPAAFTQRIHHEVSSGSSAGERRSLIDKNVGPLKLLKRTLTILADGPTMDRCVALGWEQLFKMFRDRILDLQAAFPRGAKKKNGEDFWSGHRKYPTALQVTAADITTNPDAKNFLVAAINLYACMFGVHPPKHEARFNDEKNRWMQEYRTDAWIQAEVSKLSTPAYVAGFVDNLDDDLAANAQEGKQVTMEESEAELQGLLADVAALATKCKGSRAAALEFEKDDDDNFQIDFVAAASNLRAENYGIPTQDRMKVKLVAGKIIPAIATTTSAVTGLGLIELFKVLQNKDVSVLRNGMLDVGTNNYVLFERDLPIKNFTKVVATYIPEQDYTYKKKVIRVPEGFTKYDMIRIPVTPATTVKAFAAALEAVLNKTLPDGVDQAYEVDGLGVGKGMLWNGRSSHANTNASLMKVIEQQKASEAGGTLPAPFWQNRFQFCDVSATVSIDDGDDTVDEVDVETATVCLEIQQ
In words: Leishmania donovani Ubiquitin Activating Enzyme (LdE1). The test is classed as functional. Conditions: 30 µM.

For test [3], the target named is AMP-activated protein kinase, AMPK (Homo sapiens) (UniProt P54646+O43741+P54619+Q9UGJ0+Q9Y478+Q13131+Q9UGI9). The test can be described thus: AMP-dependent Kinase enzyme assay. An in vitro enzyme assay that detects ADP turnover that is directly proportional to AMPK activity. This uses naive AMPK that is activated during the assay with MK-8722. The note with it: 30 µM. The class given is functional.

The target of test [4] is Sialic acid-binding Ig-like lectin 9 (Homo sapiens) (UniProt Q9Y336). The test can be described thus: Hs-Siglec9 ALPHAscreen SOP 20170721. The note with it: 10 µM. In general terms: Bead proximity is the source of the signal in Alpha formats.
The test system of a further test is Trypanosoma cruzi. The test can be described thus: Trypanosoma cruzi phosphomannomutase and mannose-1-phosphate guanylyltransferase assay. The class given is functional. Conditions: 10 µM.
Test [5] has as its target T2, Arginase-2, mitochondrial (Homo sapiens) (UniProt P78540).
T2 sequence (whole entry): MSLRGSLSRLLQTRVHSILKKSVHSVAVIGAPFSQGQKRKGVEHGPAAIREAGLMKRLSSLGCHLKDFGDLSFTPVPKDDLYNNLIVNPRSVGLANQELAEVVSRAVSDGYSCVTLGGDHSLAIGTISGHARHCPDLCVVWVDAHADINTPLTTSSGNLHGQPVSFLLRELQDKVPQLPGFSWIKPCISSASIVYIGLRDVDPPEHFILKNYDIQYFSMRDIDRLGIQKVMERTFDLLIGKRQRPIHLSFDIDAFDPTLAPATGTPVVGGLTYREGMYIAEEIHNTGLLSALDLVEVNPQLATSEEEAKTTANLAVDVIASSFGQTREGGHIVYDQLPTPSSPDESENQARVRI
In words: in vitro enzyme assay to detect the production of urea directly proportional to the activity of Arginase II. Further: in the data most compounds retested in dose-response had high values. The test is classed as functional. The note with it: 33.3 µM.

The target of test [6] is T3, Proteasome subunit beta (Trypanosoma cruzi) (UniProt O96673).
T3 sequence (whole entry): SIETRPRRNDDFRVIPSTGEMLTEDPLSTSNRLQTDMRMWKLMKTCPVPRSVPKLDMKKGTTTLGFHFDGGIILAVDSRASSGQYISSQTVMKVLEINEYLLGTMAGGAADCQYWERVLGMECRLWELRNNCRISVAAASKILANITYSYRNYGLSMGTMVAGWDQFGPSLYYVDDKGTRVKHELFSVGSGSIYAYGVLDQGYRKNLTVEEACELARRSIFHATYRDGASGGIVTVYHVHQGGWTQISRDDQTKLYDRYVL
In words: Trypanosoma cruzi proteasome chymotrypsin-like activity (TcProtChymo) assay. Further: in the data most compounds retested in dose-response had high values. Conditions: 9.37 µM. The class given is functional.

The species entered for another test is Homo sapiens. The test can be described thus: To identify inhibition of the IFN signalling (Jak-Stat) pathway via expression of an eGFP reporter gene under the control of an IFN-stimulated response element (ISRE) containing MxA promoter. The test is classed as functional. The note with it: 30 µM.
The target in test [7] is T4, Tyrosyl-tRNA synthetase, putative (Trypanosoma cruzi (strain CL Brener)) (UniProt Q4DSP6).
T4 sequence (whole entry): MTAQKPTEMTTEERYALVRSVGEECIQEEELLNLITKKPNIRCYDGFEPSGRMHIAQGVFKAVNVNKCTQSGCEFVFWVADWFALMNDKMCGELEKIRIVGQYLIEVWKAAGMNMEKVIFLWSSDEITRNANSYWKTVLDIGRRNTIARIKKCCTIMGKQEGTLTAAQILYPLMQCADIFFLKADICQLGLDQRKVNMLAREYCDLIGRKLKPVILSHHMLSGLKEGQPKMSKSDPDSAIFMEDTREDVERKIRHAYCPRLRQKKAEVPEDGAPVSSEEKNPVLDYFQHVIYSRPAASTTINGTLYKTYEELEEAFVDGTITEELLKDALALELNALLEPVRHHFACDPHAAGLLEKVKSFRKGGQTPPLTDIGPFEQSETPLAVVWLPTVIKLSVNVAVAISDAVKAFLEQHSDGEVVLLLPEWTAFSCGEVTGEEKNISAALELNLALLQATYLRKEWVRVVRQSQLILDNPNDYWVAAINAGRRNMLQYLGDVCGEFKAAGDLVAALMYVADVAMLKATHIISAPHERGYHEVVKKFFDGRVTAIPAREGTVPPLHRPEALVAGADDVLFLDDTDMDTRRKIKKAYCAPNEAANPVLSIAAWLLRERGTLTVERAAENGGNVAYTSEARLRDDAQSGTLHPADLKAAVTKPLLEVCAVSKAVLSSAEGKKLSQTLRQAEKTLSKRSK
The test can be described thus: Trypanosoma cruzi tyrosyl tRNA synthetase (TcYRS) _High Tyrosine SOP. Further: in the data most compounds retested in dose-response had high values. The test is classed as functional. The note with it: 30 µM.

The target in test [8] is T4, Tyrosyl-tRNA synthetase, putative (Trypanosoma cruzi (strain CL Brener)). The test can be described thus: Trypanosoma cruzi tyrosyl tRNA synthetase (TcYRS) SOP. The class given is functional. The note with it: 30 µM.
For test [9], the target named is Chromo domain-containing protein 1 (Saccharomyces cerevisiae (strain ATCC 204508 / S288c) (Baker's yeast)) (UniProt P32657). The test can be described thus: ScCHD-1 Enzyme Inhibition Assay. Further: in the data most compounds retested in dose-response had high values. The note with it: 30 µM. The test is classed as functional.

SMILES strings stand for the structures. For some of these results: Potency and affinity values are given separately.

Sequence of Chromo domain-containing protein 1 (Saccharomyces cerevisiae (strain ATCC 204508 / S288c) (Baker's yeast)) (P32657 whole entry, the tested form may be a part): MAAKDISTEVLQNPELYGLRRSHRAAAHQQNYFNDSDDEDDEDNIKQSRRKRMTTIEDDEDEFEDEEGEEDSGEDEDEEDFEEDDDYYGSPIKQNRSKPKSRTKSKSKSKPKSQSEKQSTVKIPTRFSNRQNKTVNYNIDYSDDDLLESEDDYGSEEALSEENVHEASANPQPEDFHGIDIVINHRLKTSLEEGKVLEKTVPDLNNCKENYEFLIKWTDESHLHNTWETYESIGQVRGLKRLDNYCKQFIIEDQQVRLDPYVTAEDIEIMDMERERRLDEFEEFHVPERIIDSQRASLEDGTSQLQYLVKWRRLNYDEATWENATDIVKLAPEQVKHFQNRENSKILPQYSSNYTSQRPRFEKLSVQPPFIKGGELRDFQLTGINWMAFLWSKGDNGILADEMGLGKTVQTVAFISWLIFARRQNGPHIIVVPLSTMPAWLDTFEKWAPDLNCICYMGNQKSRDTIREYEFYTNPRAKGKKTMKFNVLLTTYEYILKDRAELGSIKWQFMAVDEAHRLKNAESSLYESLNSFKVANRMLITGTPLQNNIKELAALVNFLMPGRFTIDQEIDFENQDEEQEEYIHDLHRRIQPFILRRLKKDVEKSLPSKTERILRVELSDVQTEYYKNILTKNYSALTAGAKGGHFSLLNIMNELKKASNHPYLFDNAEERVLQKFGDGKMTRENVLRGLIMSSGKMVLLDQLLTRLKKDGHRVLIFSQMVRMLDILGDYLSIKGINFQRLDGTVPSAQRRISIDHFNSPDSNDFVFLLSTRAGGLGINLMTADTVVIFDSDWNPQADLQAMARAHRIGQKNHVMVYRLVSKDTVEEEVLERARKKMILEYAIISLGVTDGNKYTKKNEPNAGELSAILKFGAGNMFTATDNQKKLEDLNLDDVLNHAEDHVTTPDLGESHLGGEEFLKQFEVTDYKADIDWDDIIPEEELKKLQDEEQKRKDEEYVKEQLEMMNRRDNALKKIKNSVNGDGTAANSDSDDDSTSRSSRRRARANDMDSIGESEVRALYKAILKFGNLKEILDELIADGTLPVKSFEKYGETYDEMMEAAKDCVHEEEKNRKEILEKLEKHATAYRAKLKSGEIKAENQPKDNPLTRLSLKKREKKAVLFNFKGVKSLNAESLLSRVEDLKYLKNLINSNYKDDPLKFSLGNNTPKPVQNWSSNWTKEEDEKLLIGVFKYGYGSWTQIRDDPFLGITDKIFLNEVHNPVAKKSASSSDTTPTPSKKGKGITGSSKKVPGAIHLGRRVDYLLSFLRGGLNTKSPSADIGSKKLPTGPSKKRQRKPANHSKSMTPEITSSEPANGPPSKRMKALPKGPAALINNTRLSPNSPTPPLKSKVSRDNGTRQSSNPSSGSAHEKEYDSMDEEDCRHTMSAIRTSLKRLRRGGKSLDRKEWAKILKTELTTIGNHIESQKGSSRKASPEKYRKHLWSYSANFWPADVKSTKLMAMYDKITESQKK
Sequence of Sialic acid-binding Ig-like lectin 9 (Homo sapiens) (Q9Y336 whole entry): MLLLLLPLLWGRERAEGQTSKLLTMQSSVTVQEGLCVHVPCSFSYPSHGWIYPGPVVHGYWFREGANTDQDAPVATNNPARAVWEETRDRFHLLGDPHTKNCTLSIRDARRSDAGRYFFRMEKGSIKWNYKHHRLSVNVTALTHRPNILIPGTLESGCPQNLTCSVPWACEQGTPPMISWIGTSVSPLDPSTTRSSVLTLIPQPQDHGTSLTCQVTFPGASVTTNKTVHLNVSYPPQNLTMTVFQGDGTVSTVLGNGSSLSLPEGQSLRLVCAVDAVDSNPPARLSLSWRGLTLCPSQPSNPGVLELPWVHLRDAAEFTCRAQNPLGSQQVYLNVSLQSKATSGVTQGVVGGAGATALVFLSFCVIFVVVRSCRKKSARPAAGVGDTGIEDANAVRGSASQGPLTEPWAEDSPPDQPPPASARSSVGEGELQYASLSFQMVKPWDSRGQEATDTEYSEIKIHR
Sequence of Protein translocase subunit SecA (Escherichia coli (strain K12)) (P10408 whole entry): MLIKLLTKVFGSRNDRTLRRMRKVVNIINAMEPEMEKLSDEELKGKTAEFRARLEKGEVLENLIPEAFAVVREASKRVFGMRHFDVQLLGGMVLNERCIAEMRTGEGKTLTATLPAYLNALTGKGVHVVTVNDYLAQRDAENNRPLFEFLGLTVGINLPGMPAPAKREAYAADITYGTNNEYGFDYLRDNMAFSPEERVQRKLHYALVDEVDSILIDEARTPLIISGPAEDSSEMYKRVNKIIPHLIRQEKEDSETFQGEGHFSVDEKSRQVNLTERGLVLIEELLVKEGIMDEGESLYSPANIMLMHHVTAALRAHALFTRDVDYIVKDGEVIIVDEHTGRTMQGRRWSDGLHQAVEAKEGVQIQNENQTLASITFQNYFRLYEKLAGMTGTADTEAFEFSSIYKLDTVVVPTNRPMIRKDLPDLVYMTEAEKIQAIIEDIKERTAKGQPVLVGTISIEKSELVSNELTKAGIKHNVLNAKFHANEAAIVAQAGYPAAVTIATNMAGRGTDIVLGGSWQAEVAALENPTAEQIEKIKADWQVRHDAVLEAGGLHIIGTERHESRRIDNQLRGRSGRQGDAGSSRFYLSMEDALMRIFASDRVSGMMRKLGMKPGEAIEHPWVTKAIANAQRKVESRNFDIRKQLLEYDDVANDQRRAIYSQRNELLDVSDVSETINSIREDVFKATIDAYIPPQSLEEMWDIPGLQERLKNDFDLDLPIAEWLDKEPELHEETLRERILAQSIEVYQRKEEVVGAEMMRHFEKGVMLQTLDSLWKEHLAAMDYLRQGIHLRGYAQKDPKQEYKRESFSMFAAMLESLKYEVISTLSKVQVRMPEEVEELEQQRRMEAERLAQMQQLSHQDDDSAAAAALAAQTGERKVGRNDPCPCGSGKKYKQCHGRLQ

Take `CS(=O)(=O)c1ccc(OCCNCc2ccc(F)cc2F)cc1`: the Percent Effect was -5.74% in test [1]; 8.22% in [2]; 1.54% in test [3]; 2.33% in test [4]; 4.37% in the test on Trypanosoma cruzi; -7.19% in test [5]. In addition, the Percent Effect in test [6] is 9.85%; in the test filed under Homo sapiens, 6.01%; in test [7] it was 8.33%; in test [8] it was 13.6%; in test [9], -1.49%.

Regarding `CC(C)OCCCNC(=O)c1ccc(-c2ccco2)[nH]c1=O`, the Percent Effect in test [1] was -4.6%; in test [2], 10.8%; in test [3], 60.2%; in test [4], -6.26%; with Trypanosoma cruzi, -7.83%; in [5], -1.6%. Moreover, the Percent Effect in test [6] was 10.1%; in the test listed under Homo sapiens, 12.9%; in [7], 6.4%; in [8], 11.1%; in [9], -5.48%.

As to `O=C(NCc1csc(Br)c1)c1ccc(=O)[nH]n1`, the Percent Effect was -0.0216% in test [1]; 6.33% in test [2]; 0.358% in [3]; -1.84% in test [4]; -3.18% in the test on Trypanosoma cruzi; 4.95% in [5]. In addition, the Percent Effect is 6.86% in test [6]; 13.1% in the test filed under Homo sapiens; 4.17% in test [7]; -10.1% in [8]; -8.89% in test [9].

As to `CCn1c(N)nc2cc(C(=O)NCCc3ccccc3C)cnc21`, the Percent Effect in [1] was -2.81%; in [2] it was 13.7%; in [3], 9.51%; in test [4], 3.5%; with Trypanosoma cruzi it was 5.09%; in test [5], 15%. Moreover, the Percent Effect is 22.7% in [6]; 20.2% in the test listed under Homo sapiens; 5.38% in [7]; 17.5% in test [8]; -12.1% in [9].

For the molecule `O=S(=O)(NC1=NCN(CCc2cccs2)CN1)c1ccc(F)cc1`, the Percent Effect in [1] is 1.07%; in [2] it was 4%; in [3], 3.26%; in [4], 4.09%; in the test with Trypanosoma cruzi, -4.91%; in [5] it was -7.57%. The Percent Effect in test [6] is 14.1%; in the test listed under Homo sapiens, -6.32%; in [7] it was 5.29%; in [8] it was 10.3%; in test [9], -10.7%.

`O=C(O)C1(Cc2cc(-c3cccc(F)c3)no2)CCOCC1`: the Percent Effect is -3.27% in test [1]; 6.76% in [2]; 11.7% in test [3]; 6.38% in test [4]; -3.75% in the test with Trypanosoma cruzi; -3.02% in test [5]. For the same molecule, the Percent Effect in test [6] was 7.8%; in the test listed under Homo sapiens it was -7.88%; in test [7], 2.15%; in test [8] it was 3.9%; in test [9], -5.82%.

In the case of `Cc1cc(C)cc(C2(C(=O)N3CCCC(n4cncn4)C3)CC2)c1` (stereo unspecified), the Percent Effect in test [1] was -0.118%; in test [2], 16.2%; in test [3], 3.34%; in test [4] it was -6.31%; in the test with Trypanosoma cruzi it was -3.44%; in test [5], 2.4%. Also, the Percent Effect in test [6] is 7.36%; in the test listed under Homo sapiens, 12.7%; in [7] it was 6.93%; in test [8] it was 18.3%; in [9], -6.26%.

In the case of `O=C(c1ccc(F)c(F)c1)N1CCCC1CN1CCCC1` (stereo unspecified), the Percent Effect is -1.25% in test [1]; 7.89% in test [2]; -2.36% in test [3]; -14.5% in test [4]; -3.02% in the test on Trypanosoma cruzi; -3.55% in [5]. In addition, the Percent Effect in test [6] was 15.2%; in the test listed under Homo sapiens, -11.1%; in [7], 7.45%; in test [8] it was 18.2%; in test [9], -8.37%.

On to `CCC(C)CNc1ccc2oc(COC)nc2c1` (stereo unspecified), for which the Percent Effect in test [1] was 7.14%; in test [2], 32.4%; in [3] it was -44.5%; in test [4], 7.84%; with Trypanosoma cruzi it was -5.08%; in test [5] it was 6.67%. The Percent Effect in test [6] is 20.9%; in the test filed under Homo sapiens it was 42.4%; in test [7], -6.93%; in [8], -11%; in test [9], 4.53%.

`CCc1ccc(C(=O)O)cc1S(=O)(=O)Nc1ccc(F)c(C#N)c1`: the Percent Effect in test [1] was -2.04%; in test [2] it was -2.7%; in [3], -11.6%; in test [4], 10.6%; with Trypanosoma cruzi it was 3.87%; in test [5] it was -0.802%. The Percent Effect in [6] is 1.08%; in the test listed under Homo sapiens it was 7.96%; in [7] it was -2.46%; in test [8], 1.24%; in test [9], -2.76%.

Turning to `Cn1nc(C2CN(C(=O)c3cscn3)C2)c2nccnc21`, the Percent Effect in test [1] was -0.655%; in [2], 17.6%; in test [3] it was -2.02%; in test [4] it was -2.09%; with Trypanosoma cruzi it was 1.38%; in test [5], 2.55%. The Percent Effect was 17.2% in [6]; 8.4% in the test filed under Homo sapiens; 6.45% in test [7]; 11.7% in test [8]; -18.2% in [9].
